A short description of test [1]: qHTS assay for identifying genotoxic compounds that show differential cytotoxicity against isogenic chicken DT40 cell lines with known DNA damage response pathways - Rev3 mutant cell line (AID 743014). Note: nearly all actives have a fitted effect of over 55% in size. Note: potency is the fitted concentration of half-maximal effect. Background: In qHTS, concentration-response curves come from the screen itself.
Test [2] can be described thus: qHTS assay for identifying genotoxic compounds that show differential cytotoxicity against isogenic chicken DT40 cell lines with known DNA damage response pathways - Rad54/Ku70 mutant cell line (AID 743015). Note: nearly all actives have a fitted effect of over 60% in size. Note: potency is the fitted concentration of half-maximal effect.
Test [3] is described as follows: qHTS assay to identify small molecule antagonists of the androgen receptor (AR) signaling pathway - cell viability counter screen (AID 743033; note: nearly all actives have a fitted effect of over 45% in size; note: potency is the fitted concentration of half-maximal effect).
Test [4] concerns the target Androgen receptor (Homo sapiens) (UniProt P10275). The test can be described thus: qHTS assay to identify small molecule agonists of the androgen receptor (AR) signaling pathway using the MDA cell line (AID 743040; note: nearly all actives have a fitted effect of over 20% in size). The method, boiled down:
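Agonist activity is measured as luciferase luminescence in human MDA-kb2 cells whose MMTV reporter responds to both AR and GR. Compounds in DMSO incubate 16 h at 37C, 0% CO2, and ONE-Glo is read after 30 min.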

The nature of test [5]: qHTS assay to identify small molecule antagonists of the glucocorticoid receptor (GR) signaling pathway - cell viability counter screen (AID 720693). Note: nearly all actives have a fitted effect of over 55% in size.
The nature of test [6]: qHTS assay to identify small molecule antagonists of the androgen receptor (AR) signaling pathway using the MDA cell line - cell viability counter screen (AID 743041; note: nearly all actives have a fitted effect of over 45% in size; note: potency is the fitted concentration of half-maximal effect). The method, boiled down: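 qHTS viability read-out; MDA-kb2 AR-luc; R1881-stimulated; 16 h exposure at 37C, 0% CO2; CellTiter-Fluor, 30 min; fluorescence intensity.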
Test [7] can be described thus: qHTS assay for identifying genotoxic compounds that show differential cytotoxicity against isogenic chicken DT40 cell lines with known DNA damage response pathways - wild type cell line (AID 743012). Note: potency is the fitted concentration of half-maximal effect; nearly all actives have a fitted effect of over 60% in size. Summed up:
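CellTiter-Glo luminescence readout of viability in wild type DT40 cells after 40 h compound exposure at 37 C/5% CO2; 300 cells/well; reagent incubated 30 min at room temperature before reading.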

Test [8] deals with Androgen receptor (Homo sapiens) (UniProt P10275). The test can be described thus: qHTS assay to identify small molecule antagonists of the androgen receptor (AR) signaling pathway (AID 743035; active = well fitted inhibition curve with a large enough effect in the signal ratio in the repeat runs, not every such curve was filed as active; the % refers to the signal ratio; note: potency is the fitted concentration of half-maximal effect). The method, boiled down: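 AR-bla HEK293 reporter cells; 4 h settle at 37C/5% CO2; compound + R1881 agonist, 16 h at 37C; LiveBLAzer B/G FRET substrate 2 h RT; fluorescence intensity read. qHTS format.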
Androgen receptor (Homo sapiens), sequence (P10275 whole entry, looked up): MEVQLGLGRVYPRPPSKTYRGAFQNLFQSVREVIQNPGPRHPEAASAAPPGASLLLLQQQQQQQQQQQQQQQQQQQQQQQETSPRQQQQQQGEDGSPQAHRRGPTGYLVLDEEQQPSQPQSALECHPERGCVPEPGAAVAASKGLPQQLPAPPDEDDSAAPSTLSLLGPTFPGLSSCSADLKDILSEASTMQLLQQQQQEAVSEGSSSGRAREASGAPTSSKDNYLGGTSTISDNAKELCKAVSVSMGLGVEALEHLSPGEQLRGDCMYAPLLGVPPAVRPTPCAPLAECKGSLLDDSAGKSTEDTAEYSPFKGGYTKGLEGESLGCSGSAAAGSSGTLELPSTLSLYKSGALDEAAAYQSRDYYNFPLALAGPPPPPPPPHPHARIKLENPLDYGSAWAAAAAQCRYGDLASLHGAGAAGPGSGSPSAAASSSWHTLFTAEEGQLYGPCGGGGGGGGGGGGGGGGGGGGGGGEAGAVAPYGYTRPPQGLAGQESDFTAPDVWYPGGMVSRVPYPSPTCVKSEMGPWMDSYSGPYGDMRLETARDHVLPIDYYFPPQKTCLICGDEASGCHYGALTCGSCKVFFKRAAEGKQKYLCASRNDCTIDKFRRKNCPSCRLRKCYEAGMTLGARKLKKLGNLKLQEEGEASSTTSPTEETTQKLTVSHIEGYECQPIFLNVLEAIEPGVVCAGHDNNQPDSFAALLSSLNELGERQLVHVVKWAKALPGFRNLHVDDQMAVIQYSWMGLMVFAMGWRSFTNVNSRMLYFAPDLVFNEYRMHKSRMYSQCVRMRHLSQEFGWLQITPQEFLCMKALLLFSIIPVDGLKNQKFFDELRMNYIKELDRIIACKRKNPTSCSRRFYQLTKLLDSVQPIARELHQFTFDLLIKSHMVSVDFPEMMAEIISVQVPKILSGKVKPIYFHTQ

For test [9] the target is unchanged. Description: qHTS assay to identify small molecule antagonists of the androgen receptor (AR) signaling pathway using the MDA cell line (AID 743042; note: nearly all actives have a fitted effect of over 55% in size; note: potency is the fitted concentration of half-maximal effect). The method, boiled down: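 MDA-kb2 cells (human breast carcinoma, stably carrying an MMTV-luciferase reporter responsive to AR and GR) were plated at 3,000 cells/well and preincubated 5 hr at 37C, then given compound plus R1881 agonist for 16 h. ONE-Glo luminescence was read.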

Values joined by “and” are separate entries in the source; they are usually repeats but may differ in a detail not shown here. Identical values can stand only once. Results filed as inconclusive are left out. More than one record can exist for a structure, and the calls need not agree. Active and inactive are the calls of the source. Unless noted, calls come from the whole dose curve; as a rule, active = well fitted curve in the direction sought with a large enough effect in the repeat runs; inconclusive = weak or mixed curves; inactive = no such curve, though single readings can be large; an effect the other way counts as inactive or inconclusive.

Consider `Cc1cccc(C(=O)O)c1O`, for which the Potency result in [1], in [2] and in [3] was “inactive” throughout.

As for `C=CC(=O)Nc1cc2c(Nc3ccc(F)c(Cl)c3)ncnc2cc1OCCCN1CCOCC1`, the Potency in test [1] is 8.41 µM (active); in test [2], 5.96 µM (active). In test [3], the Potency result was “inactive”. The molecule was classed as inactive in test [4].

Take `Nc1nc(-c2ccccc2)cs1`: the Potency entry in test [5], in test [2], in test [3] and in [6] was “inactive” in each case.

As to `Oc1cc(Cl)cc(Cl)c1Cl`, in test [3], the Potency was 50.2 µM (active).

As for `Oc1ccccc1O`, the Potency in [7] is 24.6 µM (active) and 30.6 µM (active); in test [1], 19.6 µM (active) and 54.5 µM (active); in [2] it was 12.3 µM (active) and 27.3 µM (active). For the same molecule, the Potency result in test [3] and in test [6] was “inactive” throughout.

As for `C=CC(=O)OCCOC(=O)C=C`, the Potency was 7.7 µM (active) in test [7], 7.7 µM (active) in test [1] and 10.9 µM (active) in test [2]. In addition, the Potency entry in test [3], in [8], in test [6] and in test [9] was “inactive” each time. Further, the outcome in test [4] was inactive.

With `CN1CCN2c3ccccc3Cc3ccccc3C2C1` (stereo not drawn), in [1], the Potency is 26.6 µM (active). The Potency result in test [3] is “inactive”. Besides, the result in test [4] was inactive.

Turning to `CC[N+](CC)(CC)CCOc1ccc(/C=C/c2ccccc2)cc1`, the Potency in test [7] is 944 nM (active) and 750 nM (active); in test [1], 750 nM (active) and 668 nM (active); in test [2], 944 nM (active) and 750 nM (active); in test [6], 29.8 µM (active). For the same molecule, the Potency result in test [3] was “inactive”.

For the molecule `Cc1c2ccccc2c(C)c2c1ccc1ccccc12`, the Potency in [1] is 15.2 µM (active) and 2.73 µM (active); in [2], 21.5 µM (active) and 4.33 µM (active); in test [3], 48.5 µM (active) and 24.5 µM (active); in [6] it was 61.1 µM (active); in test [9], “inactive and 30.6 µM (active)”. Moreover, the molecule was called inactive in [4].

In the case of `C=Cc1ccccc1C=C`, the Potency entry in [5], in [3] and in test [6] was “inactive” each time.

For the molecule `Cc1cc(C)c(/C=C2\C(=O)Nc3ccccc32)[nH]1`, the Potency result in test [3], in test [8], in test [6] and in test [9] was “inactive” each time. Besides, the result in test [4] was inactive.

On to `O=c1c(O)c(-c2ccc(O)cc2O)oc2cc(O)cc(O)c12`, for which the Potency entry in test [5], in test [3] and in test [6] was “inactive” throughout.

With `CCN(CC)C(=O)c1cc(S(=O)(=O)Cc2ccccc2)c(N2CCC(c3ccccc3)CC2)cc1N(CC)CCN(C)C`, the Potency in test [7] was 5.96 µM (active) and 17 µM (active); in [1], 11.9 µM (active) and 13.5 µM (active); in test [2] it was 10.6 µM (active) and 17 µM (active); in test [3] it was 15.3 µM (active).

Regarding `C=CCCC(=O)/C=C/C1C(C)=CCCC1(C)C` (stereo not drawn), the Potency result in [5], in test [3] and in test [6] was “inactive” in each case.

As to `O=[N+]([O-])c1ccc(O)cc1C(F)(F)F`, the Potency in test [7] is 27.3 µM (active); in test [1] it was 27.3 µM (active); in test [2], 21.7 µM (active); in test [3], 27.5 µM (active); in test [6], 61.1 µM (active).

`CCCC[P+](C)(CCCC)CCCC`: the Potency result in test [5] and in test [3] was “inactive” in each case.

As to `CCN(CCN)c1cccc(C)c1`, the Potency result in test [5], in test [2], in test [3] and in [6] was “inactive” throughout.

With `CCC(CC)(CC(=O)Nc1cccc(/C=C/c2nc(C3CCC3)cs2)c1)C(=O)O`, the Potency result in test [5] and in test [3] was “inactive” throughout.

Regarding `C1CCC(SSC2CCCCC2)CC1`, the Potency entry in [5], in test [2], in test [3] and in test [6] was “inactive” each time.

Consider `CC(C)=CCC1=C(O)c2ccccc2C(=O)C1=O`, for which the Potency is 48.3 µM (active) in test [1] and 60.8 µM (active) in test [2]. In test [4], the molecule was classed as inactive. In addition, in [9], the Potency entry is “inactive”.

On to `COC(=O)C1=C(C)NC(C)=C(C(=O)OCCN2CCN(C(c3ccccc3)c3ccccc3)CC2)C1c1cccc([N+](=O)[O-])c1` (stereo not drawn), for which the results for the Potency in [7], in [1] and in test [2] were 5.31 µM (active), 8.41 µM (active) and 6.68 µM (active), respectively.

`COC1=C(OC)C(=O)C(CCCCCCCCCCO)=C(C)C1=O`: the Potency in test [7] was 8.41 µM (active); in test [1], 13.3 µM (active); in test [8] it was 16.9 µM (active). In addition, the Potency result in [3], in test [6] and in test [9] was “inactive” throughout. For the same molecule, the molecule was called inactive in test [4].

Regarding `CC(C)(C)C1CCC(=O)CC1`, the Potency result in test [5] and in [3] was “inactive” in each case.

Turning to `CCCCOC(=O)CO`, the Potency entry in test [5], in test [2], in [3] and in [6] was “inactive” throughout.

For the molecule `O=C1c2ccccc2C(=O)N1SC1CCCCC1`, the Potency is 15.3 µM (active) and 5.45 µM (active) in test [7]; 6.85 µM (active) and 5.45 µM (active) in test [1]; 17.2 µM (active) and 4.33 µM (active) in test [2]; 38.9 µM (active) and 49 µM (active) in test [3].

As to `CCCCN(CCCC)CC(O)c1cc(Cl)cc2c1-c1ccc(Cl)cc1/C2=C/c1ccc(Cl)cc1` (stereo not drawn), the Potency entry in [5] and in [3] was “inactive” throughout.

For the molecule `[Cl][Pt-2]([Cl])([Cl])[Cl]`, the Potency result in [5], in test [2], in test [3] and in test [6] was “inactive” each time.

Regarding `S=c1nccc[nH]1`, the Potency entry in [5] and in [3] was “inactive” in each case.

Regarding `Sc1nc2ccccc2s1`, the Potency entry in test [5] and in test [6] was “inactive” in each case.

These data come from PubChem BioAssay (Tox21).
